Data taken from ChEMBL document CHEMBL4513216, “Probing the Open Global Health Chemical Diversity Library for Multistage-Active Starting Points for Next-Generation Antimalarials” (ACS Infect Dis, 2020).
Among all 68,000 compounds or so, about 2,700 (4%) showed an effect of 50% or more. Many of the other results were omitted from the sample, so strong results are more common in it than they were.

System: Plasmodium berghei
Experiment: Screen against P. berghei liver stage (PbLuc), transformed with Luciferase, at 2uM
Assay type: functional, HepG2
Settings: tested at 2 uM

| Compound | INHIBITION |
| --- | --- |
| Cn1nc(C2CCCC2)c(-c2ccc3c(c2)OCO3)c1N | 53.33% |
| CN(C)Cc1cnc2n1CCN(C(=O)NCc1ccccc1)CC2 | 53.44% |
| COCc1cc(N2CCOC(c3ccc(Cl)c(Cl)c3)C2)ncn1 (configuration not stated) | -16.62% |
| CCCn1nc(C)c(CNC(=O)C2COc3c(cccc3OC)C2)c1C (configuration not stated) | 18.57% |
| Cc1nnc(SCCC(=O)N(C)Cc2ccc(F)cc2F)[nH]1 | 10.05% |
| Cc1nc(CC(=O)N2CCCCC2Cn2cccn2)cs1 (configuration not stated) | 60.64% |
| Cc1cc(C(F)(F)F)nn1CCCNC(=O)C1CCN(S(C)(=O)=O)CC1 | 40.25% |
| CCOC(C)c1noc(CN(C)C(=O)C2C(C)(C)C2(C)C)n1 (configuration not stated) | 20.14% |
| Cc1cccc(N2CCC3(CCN(C(=O)c4cccnc4)CC3)C2)n1 | 7.29% |
| CC(C)c1nc(C2CCCN2Cc2nnc(C3CCC3)o2)no1 (configuration not stated) | 53.33% |
| CN1CCC2(COCCN(Cc3cccc(C#N)c3)C2)C1 (configuration not stated) | 16.03% |
| Cc1cc2c(=O)n3c(nc2s1)CCN(C(=O)c1nn(C)cc1Cl)CC3 | 26.56% |
| CC(C)=CCN1CCN(C(=O)COc2ccccc2)[C@H]2CS(=O)(=O)C[C@H]21 | 41.68% |
| Cc1cc(CN2CCOC(CN(C)C)C2)no1 (configuration not stated) | 16.64% |
| CC(O)CN1CCC(CN(C)Cc2cc(F)cc3cccnc23)CC1 (configuration not stated) | -0.44% |
| CSc1ccc(NCC(=O)NCC(=O)N2CCCC2)cc1F | -30.18% |
| CN(C)C(=O)N1CC[C@@H](O)[C@@H]1Cc1cnn(C)c1 | 12.88% |
| CN1CCCC(N2CCN(c3nc4ccccn4c3C#N)CC2)C1 (configuration not stated) | 38.1% |
| O=C(CS(=O)(=O)c1ccc(Cl)cc1)NC1CCCc2ccccc21 (configuration not stated) | 44.37% |
| COc1ccc(C(=O)NCCCNc2ncccn2)c(OC)c1 | 48.21% |
| COc1cccc(S(=O)(=O)N2CCCc3c(OC)nn(C)c3C2)c1 | 39.57% |
| COC(=O)[C@H]1CN(C(=O)NC(C)C)CCN1C(=O)C1CCCCC1 | 16.67% |
| COc1ccccc1N1CCN(C(=O)c2ccnc(N(C)C)c2)CC1 | 56.78% |

| Compound | INHIBITION |
| --- | --- |
| CCC(=O)Nc1cccc(OCC(=O)N(C)Cc2nc(C)c[nH]2)c1 | 53.13% |
| NCCO[C@H]1C[C@@H](O)C12CCN(C1Cc3ccccc3C1)CC2 | -17.86% |
| CC(C)c1nc(CSc2nnc(-c3cccs3)n2CC(N)=O)no1 | 51.4% |
| c1cc(CN2CCCCC2c2ccc(Nc3cnccn3)nc2)ccn1 (configuration not stated) | 42.53% |
| Cn1c(C2CC2)nc2c1CCN(CCOc1ccccc1C#N)C2 | -16.16% |
| CN(Cc1ccon1)C(=O)CN1C(=O)OC(C)(C)C1=O | 70.76% |
| O=C(Cc1cccs1)N1CC(c2nc(-c3cnccn3)no2)C1 | 50.2% |
| Cc1nc(N2C[C@H]3CC[C@@H](C2)N3)nc2cc(S(C)(=O)=O)ccc12 | 77.42% |
| CN(Cc1nnc(C2CC2)o1)C1CCCN(c2cccnn2)C1 (configuration not stated) | -15.05% |
| CC1COCCN1Cc1nc(Cc2ccccc2)no1 (configuration not stated) | -23.37% |
| CNC(=O)C1CCCCN1C(=O)c1sc(-c2ccc(C)o2)nc1C (configuration not stated) | 16.73% |
| Cc1ccc(Oc2ncccc2C(=O)N(C)CCCN(C)C)c(C)c1 | 32.85% |
| CCN(CC)CCN1CCO[C@H]2[C@@H](OCc3ccccn3)CC[C@@H]21 | -31.4% |
| Cc1ccc(-n2cc3[nH]c(=O)[nH]n3c2=O)cc1 | -15.37% |
| Cc1cc(C(F)(F)F)cc(N2C[C@@H](CN3CCOCC3)[C@@H](CO)C2)n1 | -18.71% |
| CCO[C@@H]1CO[C@@]2(CCCN(S(=O)(=O)c3ccccc3)C2)C1 | 32.66% |
| OCC1(O)CCN(Cc2ccc(C3CCCCO3)o2)CC1 (configuration not stated) | 61.27% |
| CN1CCc2c(C#N)c(NCCc3ccccc3)n3cnnc3c2C1 | -30.35% |
| CCOC(=O)Cn1c(=O)nc(N)c2c(-c3ccc(OC)cc3)csc21 | 69.62% |
| CC(=O)NCCCSC1CCN(c2ccccc2Cl)C1=O (configuration not stated) | 68.61% |
| COc1ncccc1CNC(=O)NCCNC(=O)c1ccco1 | 39.92% |
| CC(C)(C)n1ncc2c1NC(=O)CC2c1cccc(O)c1 (configuration not stated) | 31.54% |
| O=C1N(Cc2ccccc2F)CCCC12CCN(C1CCSCC1)C2 (configuration not stated) | 11.26% |

| Compound | INHIBITION |
| --- | --- |
| NC(=O)NCCC(=O)N1CCC(c2cc(-c3ccccc3Cl)n[nH]2)CC1 | 31.25% |
| Cc1nc(CN2CCO[C@H]3[C@@H](Oc4ccccn4)CC[C@@H]32)cs1 | 27.9% |
| COCCNC(=O)Cn1cc2c(n1)c(C)nn2C(C)C | -28.32% |
| c1csc(C2(NCc3csc(C4CC4)n3)CCCC2)n1 | -56.92% |
| CN(C)CC(=O)N1CCOC2(CCCN(c3ncccc3F)C2)C1 (configuration not stated) | -15.88% |
| CNC(=O)C(C)(C)N1CCC[C@H]1C(=O)NC(C)(C)C | 30.4% |
| Cn1cc(Br)c(=O)c(NS(=O)(=O)c2ccc(Cl)cc2)c1 | 4.67% |
| CC(C)c1nccn1C(C)C(=O)NC1CCOCC1 (configuration not stated) | 1.1% |
| Cc1cccc(C(C)CNS(=O)(=O)CCCC#N)c1 (configuration not stated) | 16.95% |
| COc1cccc(CNCc2c(C)nn(C)c2N(C)C)c1 | -32.89% |
| O=C(NCCc1cscn1)c1coc(CN2CCOCC2)c1 | -0.28% |
| CN1C(=O)C2(CCN(CCO)C2)c2ccccc21 (configuration not stated) | 59.33% |
| CCn1cc(CNc2ccc(F)c(F)c2)cn1 | -11.55% |
| COCCN1CCCC(O)(CN2CCN(Cc3ccncc3)CC2)C1=O (configuration not stated) | 15.73% |
| COCCN1CCC2(CC1)CC(c1cccnc1)C(=O)N2C (configuration not stated) | 11.98% |
| Cc1nccc(CNC(=O)N2CCN(Cc3ccccc3)C[C@H]2C)n1 | 58.93% |
| CC(C)(C)c1nc(CN2CCCC(Cn3cncn3)C2)no1 (configuration not stated) | -64.16% |
| O=C(N[C@]12CC1CN(C(=O)c1ccco1)C2)c1ccco1 (some centres not stated) | -50.87% |
| Cc1ccc(-c2n[nH]cc2CNCCn2cccn2)o1 | 7.85% |
| O=C(c1cc(C2CC2)on1)N1CCC(Oc2ncccc2Cl)CC1 | -22.8% |
| COc1ccc(C(=O)N2CCC(Nc3cccnn3)CC2)c(F)c1 | -33.22% |
| COCC(=O)N1C[C@H]2CNC[C@@]2(C(=O)NCc2cc(C)n[nH]2)C1 | 40.51% |
| CN(C)Cc1ccnc(C2CCCN2Cc2ccc(F)cn2)n1 (configuration not stated) | 18.38% |

| Compound | INHIBITION |
| --- | --- |
| CN(C)C1CCCN(C(=O)NCCC(C)(C)C)C1 (configuration not stated) | 28.95% |
| CN1CCN2C(=O)N(C3CCOCC3)C[C@H]2C1 | 52.36% |
| O=C(c1ccco1)N1CCC2(CCC(=O)N2Cc2ccccc2)CC1 | 21.06% |
| CCS(=O)(=O)N1C[C@@H](Oc2ccccn2)[C@H]2OCCC[C@H]21 | 13.38% |
| CC(C)CCN1C[C@@H]2OCCN(c3ncc(F)cn3)[C@@H]2C1 | 29.74% |
| Cc1noc(-c2ccc(N3CCC(C(=O)N4CCCC4)CC3)nc2)n1 | 51.96% |
| O=S(=O)(c1c(Cl)nc2sccn12)N1CCCC2(CCNC2)C1 (configuration not stated) | 12.83% |
| CN1CCCC(CCC(=O)NCCCn2ncc3ccccc32)C1 (configuration not stated) | 46.95% |
| O=C(c1cc(-c2ccc(O)cc2)n[nH]1)N1CCCC1c1cccnc1 (configuration not stated) | 35.01% |
| COc1cc(C2(C(=O)N3CCN(CC(C)(C)O)CC3)CC2)ccc1C | 17.48% |
| CCS(=O)(=O)N1C[C@H](c2nc(C)no2)C[C@H]2OCC[C@H]21 | 63.23% |
| Cn1nnc2c1CCN(CC1CC1)C2COCC1CC1 (configuration not stated) | -10.89% |
| CC(=O)N1CCC(c2cc(Nc3ncccn3)nc(C)n2)C1 (configuration not stated) | 31.98% |
| CC(C)c1noc(C(C)N2CCN(Cc3cccs3)CC2)n1 (configuration not stated) | 41.76% |
| COc1ccc(C)c2c1N(C(=O)c1cnc3onc(C)c3c1)CCC2 | 47.2% |
| Cc1cnn(C2CCCN(C(=O)c3ccc(-n4cnnn4)cc3)C2)c1 (configuration not stated) | 15.4% |
| CC(C)(C)CC(=O)N[C@@H]1CO[C@H](CNC(=O)c2ccncc2)[C@H]1O | 17.9% |
| c1cnc(N2CCC3(CN(CC4CCOC4)C3)C2)nc1 (configuration not stated) | 24.54% |
| Cc1c(C)n2c(SCC(=O)N3CCOCC3)nnc2[nH]c1=O | 33.59% |
| c1ccc2c(c1)SCCC2NCc1ccc(N2CCOCC2)cc1 (configuration not stated) | 15.16% |
| CC(C)Nc1cc(N2CCC(n3cc(C4CCCC4)nn3)CC2)ncn1 | -1.21% |
| CC1CCN(CCCNC(=O)NC(C)c2nncn2C)CC1 (configuration not stated) | 6.3% |
| Cc1c(C(C)NC2CCOCC2)cnn1-c1ccc(F)cc1F (configuration not stated) | 69.67% |
